PNC assembly inh = blocks assembly of the perinucleolar compartment; PC3M PTB-GFP, PNC prevalence imaging, 16 h; hits give low values; activity change (PNC), negative = inhibition, % at 10 µM; 140,000 tested, 3.1% active;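 active = readout at or below -70, meaning at least 70% loss of cells showing the perinucleolar compartment, a nuclear body marking cancer cells; inconclusive = readout between -30 and a set limit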;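 note: plate controls were DMSO wells for no effect and camptothecin positive control wells for full effect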
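Compounds are pinned in duplicate onto adhered PC3M cells stably expressing GFP-tagged PTB and incubated 16 h at 37 C. Cells are then fixed, nuclei stained with Hoechst, and PNC-positive cells counted.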
12-hLO inh = 12-hLO (ALOX12) enzyme inhibition | P18054 | purified 12-hLO, xylenol orange hydroperoxide absorbance | 150,000 tested, 0.12% active | Potency, µM (top dose mostly 57.1 µM), for inactives: at the highest dose activity change, negative = inhibition, most hits filed as inhibitors | AID 1452; note: potency is the fitted concentration of half-maximal effect; nearly all actives have a fitted effect of over 55% in size
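Lipoxygenase turnover measured by absorbance at 573 and 405 nm after Fe-XO development. Human 12hLO 150 nM, arachidonate 40 uM, pH 7.0 Hepes buffer with detergent; 15 min compound preincubation, 30 min reaction.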
IMPase inh = cell-permeable inhibitors of inositol monophosphatase (IMPase); AID 901; 120,000 tested, under 10 active; inhibition (IP1 accumulation), % at 46.1 µM; CHO-M1 cells, IP1 accumulation, HTRF TR-FRET ratio; active = well fitted curve in the direction sought with a large enough effect in the signal ratio, not every such curve was filed as active; inconclusive = small, poorly fitted or top-dose-only effect, or a change in a side signal; inactive = no such curve, though single readings can be large or run the other way; the % refers to the signal ratio;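 note: cells stimulated with carbachol in lithium chloride buffer; plate controls were DMSO basal wells for no effect and reference inhibitor wells for full effect; higher means more IMPase inhibition seen as more IP1 and lower FRET ratio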
Target sequence (P97697 whole entry, looked up): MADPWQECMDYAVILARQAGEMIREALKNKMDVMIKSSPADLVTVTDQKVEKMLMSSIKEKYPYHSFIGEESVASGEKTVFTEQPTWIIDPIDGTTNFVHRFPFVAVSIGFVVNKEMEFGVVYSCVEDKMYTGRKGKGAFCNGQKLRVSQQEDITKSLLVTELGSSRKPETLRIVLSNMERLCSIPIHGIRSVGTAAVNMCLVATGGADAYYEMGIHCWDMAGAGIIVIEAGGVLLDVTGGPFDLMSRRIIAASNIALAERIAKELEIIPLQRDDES
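Cellular IMPase inhibition is scored as a rise in cytosolic IP1, detected by competitive TR-FRET between d2-labelled IP1 and a europium anti-IP1 antibody. M1-expressing CHO cells were stimulated with carbachol for 30 min at 37C, with lithium (50 mM LiCl) present in the buffer.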
15-hLO-2 inh = inhibitors of human 15-lipoxygenase 2 (ALOX15B). purified 15hLO-2, xylenol orange hydroperoxide absorbance. 110,000 tested, 0.56% active. O15296. AID 881. Potency, µM (highest dose often 57.1 µM), without a hit: at the highest dose activity change, negative = inhibition, hits mostly inhibitors; note: potency is the fitted concentration of half-maximal effect; nearly all actives have a fitted effect of over 60% in size
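Purified human 15hLO-2 (50 nM final) preincubated with compounds 15 min at room temperature in 25 mM Hepes pH 7.5, 0.01% Triton X-100, then 45 uM arachidonic acid added for 90 min; hydroperoxide detected via ferrous/xylenol orange, 573/405 nm absorbance ratio.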
* hit, by the source's call; ? = inconclusive; / = no result given; [ ] = dose if it differs, or a comment. This is a sample that favours compounds with a hit; in the whole collection about 3% have one here. Unless noted, calls come from the whole dose curve; as a rule, active = well fitted curve in the direction sought with a large enough effect; inconclusive = small, poorly fitted or top-dose-only effect, or another doubt; inactive = no such curve, though single readings can be large; an effect the other way counts as inactive or inconclusive. Unless noted, % is set by controls: 0 for no effect and ±100 for the full control effect.

SMILES	PNC assembly inh	12-hLO inh	IMPase inh	15-hLO-2 inh
CCCCCCCCNC(C)C(O)c1ccc(SC(C)C)cc1 (configuration not stated)	-115*	-2%	/	30%
C=CCn1c(CC#N)nnc1N1CCOCC1	-103*	-5%	3	-8%
O=C1C=CC(=Nc2cccc3c(N=C4C=CC(=O)O4)cccc23)O1	/	-8%[11.4 µM]	/	1%[11.4 µM]
CC#CCN1c2ccccc2[C@]23C[C@@H](C(=O)OC)N(S(=O)(=O)c4ccc(C#N)cc4)C2=NC(C(=O)OC)=C(C(=O)OC)[C@H]13	/	-2%[11.4 µM]	/	/
CN(C(=O)c1ccc2c(=O)n3c(nc2c1)CCCCC3)c1ccccc1	-100*	-3%	6	/
CCOCCCn1c(=N)c(C(=O)NC2CCCC2)cc2c(=O)n3cccc(C)c3nc21	/	/	4	/
COc1ccccc1-c1cc(-c2ccccc2)nc(SC(C(N)=O)c2ccccc2)c1C#N (configuration not stated)	8	-5%	?	16µM*
CC(=O)Nc1cc(N2C(=O)CCC2=O)ccc1Cl	-82*	-3%	/	/
N=C(N)SCc1nc(-c2ccc(Cl)cc2)no1	/	7%[11.4 µM]	/	0%[11.4 µM]
COCCN(C(=O)C(C)C)c1nnc(-c2ccc(C)cc2)s1	13	-9%	-2	21%
CCc1ccc2[nH]c(=O)c(CN(CCN3CCOCC3)C(=O)Nc3ccccc3F)cc2c1	-86*	0%	9	29%
COS(C)(=O)=O	/	8%	/	2%
CC1CC1c1ccc(/C=C(\C#N)C(=O)Nc2ccc(Cl)cc2)o1 (configuration not stated)	-125*	-3%	/	/
O=C(c1cn(CC(=O)N2CCCC2)c2ccccc12)C1CCCCC1	18	-1%	8	-6%
O=C(Nc1cccnc1)c1cccs1	-100*	4%	11	-1%
CCOC(=O)CSC1=C(C#N)C(c2ccc(C)s2)CC(=O)N1 (configuration not stated)	-88*	2%	5	0%
Cc1ccc(OCC(=O)Nc2nnn(C)n2)c(C)c1	-22	1%	0	-1%
Cc1ccc(S(=O)(=O)N2CCCC(C(=O)NC3=NCCS3)C2)cc1 (configuration not stated)	-103*	-4%	7	6%
O=C(N1CCCCC1)C1(c2ccccc2)CCOCC1	-12	-5%	2	0%
CCCSc1nc2c(cnn2-c2ccc(C)c(C)c2)c(=O)[nH]1	-95*	-6%	-1	2%
COc1ccc(OC)c(C2C=C(C34CC5CC(CC(C5)C3)C4)NC(=S)N2)c1 (configuration not stated)	?	7.1µM*	/	/
C#CCN(C(=O)Nc1ccccc1)c1ccccc1	21	7%	/	/
CCCn1c(SCC(=O)Nc2nc3ccccc3s2)nc2c1c(=O)n(C)c(=O)n2C	-111*	4%	3	1%
Cc1ccc2c(c1)C(=O)OC(C(=O)Nc1ncc(Cc3ccc(C(C)C)cc3)s1)C2 (configuration not stated)	/	/	9	/
CCC(NC(=O)C1CCC1)c1ccccc1 (configuration not stated)	-100*	0%	13	/
SMILES	PNC assembly inh	12-hLO inh	IMPase inh	15-hLO-2 inh
O=C(N/N=C/c1c(F)cccc1Cl)c1ccc(Cn2cc(Br)cn2)o1	-114*	-2%	/	/
COCC(=O)Nc1cc(=O)n(C)c(=O)n1C	-84*	1%	18	1%
Cc1cccc(NC(=S)/N=C(\N)Nc2nc(C)c3ccccc3n2)c1	50	7.9µM*	/	/
O=C(NCc1cccs1)C1CCCN(c2ncccn2)C1 (configuration not stated)	-86*	3%	-2	1%
O=C(Nc1cccnc1)c1cnc2ccccc2n1	-88*	-3%	2	-1%
CCCOc1cccc(C(=O)Nc2cccnc2)c1	?	1%	9	5%
CCOC(=O)c1cc(C)[nH]c(=S)c1C#N	40	-7%	0	25µM*
Cc1cccc(Nc2cc(Cl)nc(SCC(=O)O)n2)c1C	/	1%	-3	1%
CCCOc1ccc(Cc2c(Cl)nc(SC)nc2N(C)C)cc1	?	-6%	13	/
CC1(C)CC(=O)C2=C(C1)N(CC1CCCO1)C(=O)C2(NC(=O)c1cccnc1)C(F)(F)F (configuration not stated)	?	1%	10	6%
COc1cccc(NC(=O)C(Cc2ccccc2)NC(=O)C2CCC(C)CC2)c1 (configuration not stated)	-119*	-8%	6	/
O=C(Cn1[nH]c(=O)c2ccccc2c1=O)NC1CCN(Cc2ccccc2)CC1	-11	-4%	3	3%
CCc1nnc(NC(=O)C2CCCCC2)s1	9	-2%	-1	-9%
N#CC1=C2SCN(c3ccccc3)CN2C(=O)CC1c1ccccc1Cl (configuration not stated)	-1	?	2	7.9µM*
Cn1c(/C(C#N)=C/c2ccc(C(F)(F)F)cc2)nc2ccccc21	/	/	-5	/
Cc1oc(-c2ccccc2Cl)nc1CSCC(=O)NC1CCCC1	26	0%	-3	0%
Cn1c(N=NC(=O)c2ccccc2)c(O)c2ccccc21	-86*	-1%	/	/
Cc1oc(-c2ccccc2Cl)nc1CSCC(=O)N1CCCC1	-109*	4%	0	4%
CN(C(=O)COc1ccc(C(C)(C)C)cc1)C1CCS(=O)(=O)C1 (configuration not stated)	-120*	-3%	-4[1.84 µM]	8%[11.4 µM]
COc1cccc(C2(O)CCN(C(=O)Cc3cccnc3)CC2)c1	?	-3%	1	-1%
C/C=C\C[C@@H](C)[C@@H](O)[C@H]1C(=O)N[C@@H](CC)C(=O)N(C)CC(=O)N(C)[C@@H](CC(C)C)C(=O)N[C@@H](C(C)C)C(=O)N(C)[C@@H](CC(C)C)C(=O)N[C@@H](C)C(=O)N[C@H](C)C(=O)N(C)[C@@H](CC(C)C)C(=O)N(C)[C@@H](CC(C)C)C(=O)N(C)[C@@H](C(C)C)C(=O)N1C	/	-1%	4	20%
O=C(O)c1cccc(N2C(=O)c3cccnc3C2=O)c1	-100*	-11%	8	12%
CC1CCN(CC[C@@H]2CCCN2S(=O)(=O)c2cccc(O)c2)CC1	/	-6%	12	6%
CC(c1nnnn1C1CCCCC1)N(Cc1ccccc1)Cc1cccnc1 (configuration not stated)	-100*	-2%	-4	/
Cc1cc2ccccn2c1C(=O)c1ccc(Cl)cc1	-105*	-5%	-2	-11%
SMILES	PNC assembly inh	12-hLO inh	IMPase inh	15-hLO-2 inh
Cc1sc(-n2c(C)ccc2C)c(C#N)c1C	17	-5%	6	-27%
Cc1cc2nc([C@H](C)C(=O)c3ccc(Cl)cc3)c(=O)[nH]c2cc1C	/	1%[11.4 µM]	/	-5%[11.4 µM]
COCCNC(=O)c1ccc(-n2c(=O)c(=O)[nH]c3ccccc32)cc1	/	-6%	/	/
COC(=O)N1C2CC(=O)O[C@@H]3c4cc5c(cc4[C@]1(C)[C@@]3(Br)c1ccccc12)OCO5	/	-15%[11.4 µM]	/	/
N#C/C(=C\c1ccc(N2CCOCC2)cc1)c1ccccc1	-19	-3%	/	/
CSCCOC(=O)c1[nH]c2c(c1C)C(=O)CC(c1ccco1)C2 (configuration not stated)	-90*	-2%	-5	-11%
COc1ccc(-c2nnc3c4ccccc4c(C)nn23)cc1	-89*	-2%	9	-5%

Screening data (PubChem)
